Test results taken from PubChem BioAssay AID1347043 (National Center for Advancing Translational Sciences (NCATS), 2019).
In all, about 76,000 compounds went through this assay and about 1,900 (2.5%) were called active. Inconclusive results (about 5%) are left out. Many of the other results were omitted from the sample, so actives are more common in it than they were. Values without a mark were called inactive. The call rests on the fitted dose curve; in most records, active means well fitted inhibition curve with a large enough effect; inconclusive means small, poorly fitted or top-dose-only effect; inactive means flat fitted curve, though single readings scatter.

Biological target: Luciferin 4-monooxygenase (Photinus pyralis) (UniProt P08659)
Experiment: Firefly luciferase inhibition profiling of diverse chemical library using quantitative high-throughput screening; further: nearly all actives have a fitted effect of over 65% in size
Details: purified P. pyralis luciferase, luminescence, biochemical; series mostly up to 115 µM; activity change, negative = inhibition: at the top concentration
Excerpt: Firefly (Photinus pyralis) luciferase is one of the most commonly used transcriptional reporters for a number of reasons. It is considered one of the more dynamically responsive reporters - that is, responsive to changes in reporter transcription - as it requires no post-translational modifications and is enzymatically active directly after protein synthesis (Wood, 1998). Additionally, the half-life of the luciferase protein is short relative to other reporter-gene products (Wood, 1995). Whereas reporters with long half-lives potentially allow for increased signal due to accumulation of reporter-gene product, once accumulated in the cell, dynamic changes in reporter-gene expression may be difficult to detect(Fan and Wood, 2007; Almond et al., 2004). It has been shown that wild-type P. pyralis luciferase has a half-life of approximately four hours in mammalian cells (Thompson et al., 1991). Firefly luciferase reporter-gene assays are also generally considered one of the most sensitive assay types (Wood, 1995; Wood, 1998). Although light produced in a bioluminescence reaction is of lower intensity than that produced during fluorescence emission, this is offset by little to no background light inherent to luminescent assays. Thus the luciferase reporter can be expressed at much lower levels than fluorescent proteins while still providing robust signal. However, it was initially observed, in 1991, by Thompson et al., that compounds that resemble the substrates of firefly luciferase (FLuc) can act as competitive inhibitors of the enzyme, and that these compounds, upon interaction with luciferase in the cell, can actually stabilize the protein and increase its half-life. Accumulated intracellular FLuc protein can be measured as an increase in luminescence signal, upon addition of detection reagents (which contain high concentrations of FLuc substrates) commonly used in high-throughput screening. In cell-based reporter gene assays that use FLuc as the reporter gene to quantitate the potential influence of a given compound against the target biology, this apparent increase in luminescence can mistakenly be interpreted as identification of a compound that is active against the target of interest. FLuc inhibitory compounds that stabilize the FLuc protein will give an identical read-out, making it difficult to distinguish compounds that are active against the target from those active against FLuc. In summary, the results generated here constitutes a valuable resource for the scientific community and provides insight on identifying compounds with inhibitory activity for the commonly-used reporter, firefly luciferase. References: -Almond, B., Zdanovsky, A., Zdanovskaia, M., Ma, D., Stecha, P., Paguio, A., Garvin, D., and Wood, K. (2004). Introducing the Rapid Response Reporter Vectors. Promega Notes 87, 18-22. -Fan, F., and Wood, K.V. (2007). Bioluminescent assays for high-throughput screening. Assay Drug Dev Technol 5, 127-136. -Thompson, J.F., Hayes, L.S., and Lloyd, D.B. (1991). Modulation of firefly luciferase stability and impact on studies of gene regulation. Gene 103, 171-177. -Wood, K.V. (1998). The chemistry of bioluminescent reporter assays. Promega Notes 65, 14-20. -Wood, K.V. (1995). Marker proteins for gene expression. Curr Opin Biotechnol 6, 50-58.
Reagents: 50mM Tris acetate, pH 7.5; 10mM Mg acetate; 10uM D-luciferin (Sigma #L9504); 10uM ATP; 0.01% Tween-20; 0.05% BSA; 10nM P. pyralis luciferase (Sigma #L9506) Control compounds used were two known firefly luciferase inhibitors (compounds (2) and (5) in Auld et al., 2010), and DMSO. Assay Summary: Three microliters containing firefly luciferase substrates in buffer (final concentrations: 50mM Tris acetate, pH 7.5, 10mM Mg acetate, 0.01% Tween-20, 0.05% BSA, 10uM D-luciferin, and 10uM ATP) are dispensed into each well of a Greiner white, solid-bottom 1536-well format plate using a flying reagent dispenser (FRD). […]
On the % scale 0 is the no-effect control and ±100 the full control effect.

Sequence of Luciferin 4-monooxygenase (Photinus pyralis) (P08659 whole entry, looked up): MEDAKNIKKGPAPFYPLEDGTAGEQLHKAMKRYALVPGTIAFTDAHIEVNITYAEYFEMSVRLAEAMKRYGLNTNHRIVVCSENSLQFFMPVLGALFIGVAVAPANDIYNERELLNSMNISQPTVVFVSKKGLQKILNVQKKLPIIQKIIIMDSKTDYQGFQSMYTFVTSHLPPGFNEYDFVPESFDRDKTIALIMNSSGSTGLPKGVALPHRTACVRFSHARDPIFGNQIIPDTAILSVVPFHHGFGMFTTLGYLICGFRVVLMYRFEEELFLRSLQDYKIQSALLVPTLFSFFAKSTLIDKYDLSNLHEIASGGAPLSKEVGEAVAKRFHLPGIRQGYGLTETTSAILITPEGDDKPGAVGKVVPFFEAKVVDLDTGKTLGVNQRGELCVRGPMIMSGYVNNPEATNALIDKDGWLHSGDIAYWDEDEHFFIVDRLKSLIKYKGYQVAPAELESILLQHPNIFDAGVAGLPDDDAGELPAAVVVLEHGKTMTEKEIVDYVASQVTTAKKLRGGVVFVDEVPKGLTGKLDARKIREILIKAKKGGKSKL

Row | Compound | activity change, negative = inhibition | Potency
1 | COCCNC(=O)CCc1c(C)nn(-c2ccccc2)c1Oc1ccccc1F | -0.838% | 
2 | Cc1cccc(-c2cccc(NC(=O)C3CCCN(C(=O)CC(F)(F)F)C3)c2)c1 (stereo unspecified) |  | 11.2 µM (active)
3 | O=C1c2cnc(-c3ccc(O)c(F)c3)nc2OCCN1Cc1ccccc1 |  | 22.4 µM (active)
4 | CC1(NC(=O)C2CC2)CN(c2ccc(OC(F)(F)F)cc2)C1 | -6.69% [at 172 µM] | 
5 | CCCCCCOC(=O)C1=CN(C)S(=O)(=O)N=C1C | -7.56% | 
6 | CN(C)c1cccc(Nc2cc3c(cn2)NCCN(Cc2ccccc2)C3)c1 | 6.72% [at 172 µM] | 
7 | CCNC(=O)C1C(c2cccc(NC(=O)c3ccc(OC)cc3)c2)OC(=O)N1Cc1ccc(C)cc1 (stereo unspecified) |  | 11.2 µM (active)
8 | O=C(NCC1CC1)C1CCN(C(=O)c2ncn3c2COC(c2ccccc2)C3)CC1 (stereo unspecified) |  | 10 µM (active)
9 | Cc1ccc(C2Cn3nnc(C(=O)N4CCN(C(=O)COc5cccc(C)c5)CC4)c3CO2)cc1 (stereo unspecified) | 7.9% | 
10 | Cc1cn2nc(C(=O)NCc3ccc(F)cc3)cc2c(N2CCCC2)n1 | 0% | 
11 | COc1ccc(-c2cc(N3CCC(NC(=O)c4ccc(N(C)C)cc4)C3)n[nH]2)cc1 (stereo unspecified) | -24.6% | 
12 | COc1ccc(-c2ccc3ncc(Nc4ccc(C(F)(F)F)cc4)n3n2)cn1 | 4.32% [at 172 µM] | 
13 | C=CCN(C)C(=O)[C@@H](C)C1CC[C@@]2(C)Cc3sc(Nc4c(Cl)cccc4Cl)nc3[C@@H](C)[C@@H]2[C@H]1O (stereo partly specified) | -23.1% | 
14 | CN1CCCN(c2ccc(C(=O)N3CCC(N4CCOCC4)CC3)cn2)CC1 | -13.3% | 
15 | CC(C)CCN1C(=O)CC[C@]2(C(=O)N3CCN(CC(C)C)CC3)CCCC[C@@H]12 | 1.21% | 
16 | Cc1cccnc1NC(=O)C1c2ccccc2C(=O)N(C2CCCC2)C12CCCC2 (stereo unspecified) | -10% | 
17 | CCN1CCN(C(=O)C23CCCC=C2N(C2CCCC2)C(=O)CC3)CC1 (stereo unspecified) |  | 39.8 µM (active)
18 | CN1C(=O)CC(C(=O)O)C12CCN(CCc1ccccn1)CC2 (stereo unspecified) | -1.6% | 
19 | O=C(NC1CCCN(c2cc(-c3ccc(Cl)cc3)[nH]n2)C1)c1ccccc1F (stereo unspecified) | -11.6% | 
20 | Cc1ccc(CNC(=O)N2CCN(C(=O)N3CC4CC(C3)[C@H]3CCCC(=O)N3C4)CC2)cc1 (stereo partly specified) | 0% | 
21 | O=C(Cn1cccc1-c1nc(-c2ccc(F)cc2)no1)Nc1cc(F)cc(F)c1 | 11.3% | 

Row | Compound | activity change, negative = inhibition | Potency
22 | Cc1ccc(C(=O)N2CCN(C(=O)c3nnn4c3COC(c3ccccc3)C4)CC2)cc1 (stereo unspecified) | -10.9% | 
23 | O=C(NC1CCCN(c2cc(-c3ccc(F)cc3)[nH]n2)C1)c1ccc(Br)cc1 (stereo unspecified) | 2.67% | 
24 | CCc1cccc(C)c1NC(=O)Cn1ccn2nc(-c3ccc(F)cc3)c(CO)c2c1=O | 9.89% | 
25 | Cn1cc(CC(=O)N2CCCc3ncc(C(N)=O)cc32)c2ccccc21 | 3.17% [at 172 µM] | 
26 | O=C([C@@H]1C[C@H](F)CN1C(=O)c1ccccc1OC(F)(F)F)N1CCCCC1 | 1.44% | 
27 | Cc1noc(-c2cccc(OC3CN(C(=O)c4ccco4)C3)c2)n1 | -3.66% | 
28 | CC(C)CCN1CCC2(CC1)CC(=O)c1ccc(Cl)cc1O2 |  | 44.7 µM (active)
29 | CC(C)CCN1C(=O)CC[C@]2(C(=O)N3CCN(C)CC3)CCCC[C@@H]12 | -0.341% | 
30 | O=C(C[C@@H]1CCNC[C@@H]1Cc1cc(CSc2ccccc2)on1)NCc1ccc2c(c1)OCO2 | -0.784% | 
31 | O=C(Nc1cccc(Cl)c1)C1CCCN(c2nc3ncccc3o2)C1 (stereo unspecified) | 3.77% | 
32 | C[C@H]1CN(C(=O)Nc2ccc(F)cc2)C[C@@H]1c1nc(-c2ccccc2)no1 | -3.1% | 
33 | O=C(NCCc1ccccc1)c1ccc2c(c1)OCCN(CCC(F)(F)F)C2 |  | 39.8 µM (active)
34 | O=C([C@@H]1C[C@H](Oc2ccccc2)CN1C(=O)CN1CCCCCC1)N1CCCC1 | -13.3% | 
35 | CCn1nccc1C(=O)N1CCCC1c1cc(C)no1 (stereo unspecified) | -9.45% | 
36 | O=C(c1ccoc1)N1CCN(C(=O)c2nnn3c2COC(c2ccc(Cl)cc2)C3)CC1 (stereo unspecified) | -1.41% | 
37 | COc1ccc(-c2noc(-c3cccn3CC(=O)Nc3ccccc3)n2)cc1F | 0.68% | 
38 | O=C(NC1CCN(c2cc(-c3ccc(Cl)cc3)[nH]n2)C1)c1c[nH]c2ccccc12 (stereo unspecified) | -19.2% | 
39 | Cc1ocnc1C(=O)N1CCc2nc(N)nc(N3CC[C@H](O)C3)c2CC1 | -2.27% | 
40 | CCC(C)(C)NC(=O)c1cccc2c1CCN2C(=O)Nc1ccc(C)cc1 |  | 1.78 µM (active)
41 | CCOc1ccc(Nc2ncncc2-c2nc(-c3ccccc3)no2)cc1 | 5.94% | 
42 | COc1ccccc1OCc1cc(C(=O)NCc2n[nH]c3c2CCC3)n[nH]1 | -12.1% | 

Row | Compound | activity change, negative = inhibition | Potency
43 | O=C(NC1CCCN(c2cc(-c3ccccc3)[nH]n2)C1)c1cccc(Cl)c1 (stereo unspecified) | -10% | 
44 | Cc1ccc(NC(=O)Cn2cccc2-c2nc(-c3ccc4c(c3)OCO4)no2)cc1Cl | -6.96% | 
45 | CNC(=O)[C@@H]1CN(C(=O)c2n[nH]c3ccccc23)C[C@H]1c1n[nH]c(C)n1 | -7.09% | 
46 | COc1ccc(CN2CCC3(COc4ccccc4C(=O)N3)C2)cc1 (stereo unspecified) | 2.84% | 
47 | c1ccc(CN2CCNc3cc(NCc4cccnc4)ncc3C2)cc1 | 13.2% [at 172 µM] | 
48 | O=C(CCCc1ccccc1)N1CCC2(CC1)CC(O)CCO2 (stereo unspecified) |  | 5.62 µM (active)
49 | O=C(CC1CCCC1)N1CCC(c2nc(C3CCOCC3)no2)CC1 | 0% | 
50 | CN(C)c1ccc(C(=O)N2CCN(C(=O)c3nnn4c3COC(c3ccc(Cl)cc3)C4)CC2)cc1 (stereo unspecified) | -8.23% | 
51 | CCn1c(CN(C)C)nnc1C1CCN(Cc2ccc(-n3ccnc3)cc2)CC1 | -2.73% | 
52 | O=C(Nc1cccc(F)c1)N1CCCC(CN2CCOCC2)CC1 (stereo unspecified) | -4.29% | 
53 | Cc1ccc(-c2nc(C(=O)N3CCN(c4ccccn4)CC3)no2)cc1 |  | 14.1 µM (active)
54 | Cc1cccc(C(=O)N2C[C@@H](F)C[C@H]2C(=O)N2CCCCC2)c1 | 39.2% | 
55 | O=C(Nc1ccccc1)N1CCN2C(=O)N(Cc3ccc(F)cc3)C[C@H]2C1 |  | 50.1 µM (active)
56 | COc1ccc(C2Cn3nnc(C(=O)N4CCN(C(=O)c5ccc(C)cc5C)CC4)c3CO2)cc1 (stereo unspecified) | -19.6% | 
57 | Cc1c(Cl)cccc1NC(=O)N1C[C@@H](F)C[C@H]1C(=O)N1CCc2ccccc2C1 | -4.6% | 
58 | CN(C)C[C@@H]1CN(C)C[C@H]1NC(=O)c1cc2ccccc2[nH]1 |  | 39.8 µM (active)
59 | O=C(NC1CCN(c2cc(-c3ccc(F)cc3)[nH]n2)C1)c1cc2ccccc2[nH]1 (stereo unspecified) |  | 6.31 µM (active)
60 | CC(=O)Nc1cccc(-c2nnc3n2CCCC3)c1 | 3.08% | 
61 | COc1ccc(C2Cn3nnc(C(=O)N4CCC(C(=O)NCC5CCCCC5)CC4)c3CO2)cc1 (stereo unspecified) | 2.8% | 
